# IL1B cytotox: HUVEC cytotoxicity counter-screen, IL-1B stimulated; HUVEC cell count loss, Hoechst imaging; cell count reduction, % at 2 µM; hit rate 0.41% among 94,000; AID 845;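 active = cell count reduction more than 3 SD above the screen-wide mean, cut at about 70% in these data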;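 also: normalized per plate to untreated control cells as the no-loss baseline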
# NFkB transloc pot: enhances IL-1B driven NFkB nuclear translocation; HUVEC IL-1B NFkB p65 nuclear translocation imaging; activation, % at 2 µM; hit rate 0.3% among 94,000;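 active = activation above 40%, about the mean plus 3 SD, also judged a hit on visual image review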;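 also: percent activation is computed from the nuclear over cytoplasmic p65 intensity ratio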
# Insulin prom inh: TRM-6 insulin promoter activity inhibition; inhibition, % at 2 µM; AID 1273; TRM-6 cells (human fetal islet line), insulin promoter-eGFP reporter, imaging; reporter expression induced with tamoxifen; hit rate 0.9% among 130,000;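 active = inhibition above the mean plus 3 SD, with well images judged a real hit on visual review, cut at about 60% in these data, passing the limit was not always enough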
# IL1B NFkB inh: blocks IL-1B driven NFkB nuclear translocation in HUVEC cells. hit rate 0.43% among 94,000. AID 796. HUVEC IL-1B NFkB p65 nuclear translocation imaging. inhibition, % at 2 µM;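 active = inhibition above about 30% together with a positive call from visual inspection of the well image, limit read from the data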;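 also: nuclear over cytoplasmic p65 intensity ratio measured by imaging; 0% = IL-1B stimulated DMSO wells and 100% = unstimulated DMSO wells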
# Active calls of the source: *; / = not tested or not shown. An excerpt weighted towards active compounds, which were near 1.4% of everything screened.
SMILES,IL1B cytotox,NFkB transloc pot,Insulin prom inh,IL1B NFkB inh
CCOc1cc(N2CCOCC2)c(OCC)cc1NC(=O)COC(=O)c1ccccc1C,/,/,13,/
CC(=O)NC(=S)Nc1ccc(NC(=O)COc2ccc(Cl)cc2)cc1,2,0,-42,0
O=C1CC(C(=O)Nc2ccc(Cl)cc2[N+](=O)[O-])C2(CCCCC2)O1 (stereo not given),/,/,16,/
CCc1nnc(NC(=O)CCC(=O)N2CCCC2)s1,21,79*,30,-79
CC(=O)OC1C2CCC1C([N+]1(C)CCCCC1)CC2 (stereo not given),/,/,16,/
O=C(C1CCCC1)N1CCN=C1SCc1cccc([N+](=O)[O-])c1,/,/,45,/
CCOc1ccc(-c2cc(CCCC(=O)NCCc3ccc(OC)c(OC)c3OC)no2)cc1,5,-3,-73,3
CN(CCC#N)C(=O)c1ccc(CNS(=O)(=O)c2ccc(F)cc2)cc1,86*,-100,/,100*
COc1ccc(C2C3=C(CC(C)(C)CC3=O)Nc3c2c(=O)n(C)c(=O)n3C)cc1OC (stereo not given),/,/,39,/
CCN1C(=O)N[C@@H](c2ccc(Br)cc2)C(C(=O)OC)=C1C,/,/,65*,/
C=CCn1c(SCC(=O)Nc2c(C)cccc2C)nnc1-c1cnccn1,-20,-6,17,6
CCCCN(CCCC)S(=O)(=O)c1c(C)[nH]c(=O)[nH]c1=O,/,/,73*,/
COc1cccc(/C=N/N2CCN(C)CC2)c1,/,/,73*,/
CCn1c(CNc2nc3ccccc3n2C(C)C)nc2ccccc21,-9,-62,-42,62*
CCN(CC)C(=O)Cn1cnc2sc(C(=O)Nc3cc(OC)c(OC)c(OC)c3)c(C)c2c1=O,-79,42*,-37,-42
Cc1ccc(C)c(/C(O)=C2\C(=O)C(=O)N(CCCN3CCOCC3)C2c2cccnc2)c1 (stereo not given),-5,9,47,-9
CCCn1c(=O)c(C(=O)NCc2ccccn2)c(O)c2ccccc21,85*,0,-320,0
CCn1nc(C)c(NC(=O)CSc2nnc(-c3ccco3)n2C)c1C,18,-2,81*,2
O=C(Nc1ccc2nc(-c3ccco3)[nH]c2c1)c1ccco1,-35,8,82*,-8
Cc1ccc(S(=O)(=O)NCC(=O)OCC(=O)Nc2cccc(S(=O)(=O)NC3=NCCCCC3)c2)cc1,/,/,78*,/
CC12Cc3ccc4ccccc4c3C=C1C[N+](C)(C)C2 (stereo not given),-3,-49,-41,49*
Cc1cc(C)nc(N(C#N)S(=O)(=O)c2ccccc2)n1,-20,6,82*,-6
O=C(NCCSc1ccccc1)c1cncc(Br)c1,-13,2,75*,-2
CSc1nc(N)nc(SCCS(=O)(=O)c2ccc(Cl)cc2)c1C#N,-14,11,19,-11
COc1ccc(NC(=O)C2CCN(S(=O)(=O)c3cccnc3)CC2)cc1Cl,/,/,-5,/
SMILES,IL1B cytotox,NFkB transloc pot,Insulin prom inh,IL1B NFkB inh
CC1CC(C)(C)CC2(C1)NC(=O)N(CC(=O)NCC(c1ccco1)N1CCCCC1)C2=O (stereo not given),8,-35,21,35*
COc1cccc(N2CCN(c3c4c(nc5ncnn35)CCC4)CC2)c1,36,-30,10,30*
COc1ccc(C2CC(=O)C=C(NC3CCCC3)C2)cc1 (stereo not given),2,-7,/,7
O=C(NC(=S)Nc1ccc(N2CCOCC2)cc1)c1cncc(Br)c1,/,/,67*,/
CC(C)CC(NC(N)=O)C(=O)NCCc1ccc(Cl)cc1 (stereo not given),/,/,-43,/
C=CCc1cc(C=O)cc(OC)c1OCc1ccc(Cl)cc1,93*,0,-9,0
N=C1C(c2nc3ccccc3s2)=C(O)CN1c1ccccc1,/,/,-30,/
COc1ccc(C(=O)N2CCC(C(=O)Nc3ccc4c(c3)OCO4)CC2)cc1,/,/,-21,/
Cc1cc(Br)ccc1OCC(=O)N1CCCCCC1,1,-3,21,4
COc1ccc(NC(=O)CN(C)C2CCCCC2)c([N+](=O)[O-])c1,/,/,-6,/
Clc1ccc(-c2noc(CCCOc3ccccc3)n2)cc1,-10,-84,-8,84*
O=c1cc(C(Cl)(Cl)Cl)oc2c1ccc1ccccc12,38,-4,58,4
Cc1ccc(CNS(=O)(=O)NCc2cccs2)cc1,/,/,77*,/
O=C(CSc1nnc(Nc2ccccc2)s1)Nc1ccc(S(=O)(=O)N2CCOCC2)cc1,-2,-3,14,3
O=C(OCc1ccc(Cl)cc1Cl)c1ccncc1,-24,126*,/,-126
O=C(c1cccn2c(=O)c3ccc(Cl)cc3nc12)N1CCN(Cc2ccc3c(c2)OCO3)CC1,-12,36,/,-36
Cc1c(C(=O)NCc2ccco2)oc2ccc(S(=O)(=O)N3CCC4(CC3)OCCO4)cc12,-2,-32,39,32*
CCCc1cc2c(c(NC(C)=O)n1)c(=O)oc1ccccc12,78*,-19,-33,19
CCOC(=O)c1ccc2[nH]c3c(c2c1)CCCCC3=O,16,41*,-36,-41
COc1cc(/C=C(/C(=O)c2cccs2)c2nc3ccccc3[nH]2)cc(OC)c1O,-1,-14,-140,14
Cc1cccc(NC(=S)NC(=O)C(c2ccccc2)c2ccccc2)n1,5,-10,72*,10
COc1ccc(C(=O)O)cc1F,-29,-6,79*,6
Cc1ccc(NC2=NC3(CCCCC3)N=C(N)N2)c(C)c1,41,-97,-10,97*
Cc1cc(N)n2ncc(-c3ccccc3)c2n1,12,-14,87*,14
COc1ccc(OC)c(-n2c(-c3ccc(C)cc3)n[nH]c2=S)c1,88*,-23,28,23
SMILES,IL1B cytotox,NFkB transloc pot,Insulin prom inh,IL1B NFkB inh
COCc1cc(C)nc(N/N=C/c2ccc(Cl)c(Cl)c2)c1C#N,/,/,-11,/
CN1CC=C2C(C#N)=C(N)C(C#N)(C#N)[C@H](c3cccc(Cl)c3)C2C1 (stereo not given in full),-42,-34,-7,34*
Cc1cccc(/C=C2\CS/C(=C\c3cccc(C)c3)C2=O)c1,-10,-54,25,54*
O=C(COC(=O)c1ccccc1C(=O)c1ccc(Cl)c([N+](=O)[O-])c1)NC1CCCCCC1,47,-83,29,83*
CCOC(=O)C1=C(Cc2ccc(F)cc2)C(=O)c2ccccc2C1=O,1,59*,-22,-59
COc1ccc(-c2[nH]ncc2/C=N\NS(=O)(=O)c2ccc(Cl)cc2)cc1,21,-30,6,30
Cc1cc(N=Nc2ccccc2)c(NCC(O)C(O)C(O)CO)cc1C (stereo not given),/,/,82*,/
NC(=O)N1CCN(C(=O)c2ccco2)CC1,84*,-31,-50,31*
COc1ccc(N2CCN(C(=O)CSc3nnc4c(C)cc5c(C)cc(C)cc5n34)CC2)cc1,-36,4,-36,-4
C=CCn1c(SCc2cc(C(C)=O)ccc2OCC)nc2ccccc2c1=O,/,/,-67,/
O=C(C1COc2ccccc2O1)N1CCOCC1 (stereo not given),-22,31,21,-31
CCCc1oc(C(=O)O)cc1CN1CCOCC1,14,-32,35,32*
CCCCN(C(=O)CSc1cc(C)c2ccccc2n1)c1c(N)n(Cc2ccccc2)c(=O)[nH]c1=O,/,/,-33,/
Cc1nc(=O)c(-c2ccccc2)c(C)n1-c1ccc(O)cc1,-10,-2,100*,2
C=CCC(NCc1ccco1)c1ccc(OC)cc1OC (stereo not given),-2,-58,-11,58*
